# Measurements from PubChem BioAssay AID1159506 (National Center for Advancing Translational Sciences (NCATS), 2015).
# Whole data set: some 59,000 sequences, median the read-out near -0.00055, cut for the lowest 2% near -2. Only a selection was taken, and the lowest values are over-represented in it overall.
# Assay: Identification of proteins required for the processing of the EWS-FLI1 nascent transcript;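 also: robust z of luciferase light less the median z of siRNAs with the same seed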
# Conditions: TC32 Ewing sarcoma NR0B1-luc vs CMV-luc (EWS-FLI1 target promoter against control promoter), 48 h; screened at 20 nM (by protocol)
# Method in brief: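 Genome-wide siRNA screen (Ambion v4.1, three siRNAs per gene, 20 nM final, RNAiMax) in Ewing sarcoma TC32 cells carrying NR0B1-promoter or CMV-promoter luciferase; OneGlo luciferase read 48 h post-transfection. Data normalized, z-score-MAD transformed and seed-adjusted.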
row,Sequence,seed-corrected z-score
1,UUCUAGCUCACUGAAGUCC against PYGL,-0.371
2,UGUUAUAGAAUGACGCACC against DNAH11,-0.639
3,UAUUUGAAGCUCCAGGGUG against FBXL15,0.429
4,UCUGUUUGAUGUUAGGUUG against PACS1,-0.0479
5,UUUGGGCUUAGCGGCUUUG against HIST1H1B,-2.05
6,UAGACUGUCACGUUGUAUG against SEZ6L,0.278
7,UCGUUUACAAACAUGAGUC against MPDZ,0.35
8,UAUGGUGUAAGUUUUCGGG against FARSB,0.451
9,UAUCUUCAGAUCGCUGUAC against ANKFY1,0.715
10,UCUAUGGGCAGUGGCAUCU against GOLGA2P10,-1.07
11,UAUCCCAAUACAAAGUACU against RCE1,-1.06
12,UAGAGAGACAGGGUGCAGG against C1orf162,-2.87
13,UCCGUCGUCAGAAAGAUGC against DGCR2,0.0908
14,UGUGAGAUCAGGAAUUGAC against TMEM65,-0.934
15,AUUGUUACUAUUGGACAGG against RFPL4A,0.248
16,AAAGAUAUCAGUGACGAAG against HIST1H2BA,-0.152
17,UUCCAGGUCACCAACCACC against IFITM5,-0.607
18,UGUUCAACGAGGGUAUAGC against ZNF416,0.828
19,UUCCGUUCCACCUCCAUCA against SPATC1,-2.15
20,UCUGCUCCCACAAUGAAAC against RPLP0,-2.42
21,UAUCGGAAAGAUAGCCUGG against PTPN3,0.486
22,AAUGUUGACACGUCUCCUG against TOB1,0.235

row,Sequence,seed-corrected z-score
1,UUAUCUAUCACCCAAGCAG against RTN4IP1,-0.598
2,UCCCGGUACAUGUUGUGGG against RPL18A,-2.34
3,UUUAGCAACAGGUACAUUC against APBB1,-0.4
4,AUGUUUUCGCUGGAGUUGG against SSBP4,0.9
5,UUUUGGACCGCUGCACCUG against CBY3,0.744
6,GGAUUUGCAGCGCAAAGCC against LYPD1,-0.365
7,UUGAGGAUACAGCACAGCC against SERPINI1,-0.491
8,UGCGAUUGAAUAUUCUACG against CSRNP3,-2.35
9,UUACAUUCUGAGCCCAUCC against HTR7,-0.311
10,UGUUUAGUAGCAGAUCUCC against PSMD6,-2.83
11,UGCUUGAGCAGAAUGACCG against DIO2,-2.14
12,UAUUUCGAAAAUAAUCUCC against TMEM18,-0.129
13,AUCGGAUACCGUGAGAUCC against OXA1L,0.367
14,UGUCAUCCCAUCAAUGACU against PPIC,-0.679
15,UCGGAUUGAUCUGUUAUGG against CFAP54,-1.05
16,UGAAGGUUUGGAGCAAACU against RPL15P17,0.127
17,UACAAGAAUAGUCACAAUG against OR5H1,0.319
18,AUAUUUAUUGGGCAGUGGA against PYDC1,-0.518
19,AAACUAGUAACUCCUCGUC against PRDM8,-2.41
20,UCUCCAAGAAGUUCACUGG against SOX6,0.406
21,UUCUGCUUCCGGUAAAUGC against SH3TC1,-0.467
22,UUUGUAGCAAGGAAUACAG against OR7A5,-3.5

row,Sequence,seed-corrected z-score
1,UAAUGCGAUACAACUCGAC against COX4I1,1.65
2,UCAGAGUUGGUGACUAUGC against MUC21,0.222
3,AAUGGAUGCAGUGUCAAGC against PAK1IP1,1.75
4,UCCAUGACGAAGCUGUUCU against SUV39H1,0.0817
5,UUAGAGUAAGUAAAUAUCC against RPS18P5,-0.219
6,UUGAUAUUUGUGAAUCUCC against FERMT1,-0.474
7,UAUAGUGAAGAGAUAUGCC against ADGRL2,0.229
8,UUGAGGUCAAUUUCGGCUG against H2AFY2,-0.937
9,AUUGUUCCCAUAGAGUUCC against BCL2L1,3.29
10,UCUUGGAGUUCCGUCUUUG against FGF20,-0.184
11,UACAUAGAAGGUGUUGGGC against CD81,0.0377
12,UUGGUAGACACCUCCUUGU against KRT13,0.268
13,UACUCUUAAAGUGAUGUUA against PPP1R1C,0.297
14,AUAGCGAUUAUUCUCACAG against PDHA1,0.0331
15,UUUGCUGGUAUUCUUCACC against ACYP2,0.0336
16,UACCCAUCCGCAUCACUGC against CD320,0.0894
17,UCGGUAGUAGUAAUCGUGC against PNPLA1,0.335
18,AUUCUUAAUCUUUACAUCC against BRDTP1,0.809
19,UAUUUGUCCAGGUAUGGUG against ERRFI1,-0.215
20,AAACUUAGUAGAGUUGUCC against LOC342541,0.528
21,AAUAGUACCACCAAAGCAC against ELOVL2,-0.0356
22,AAACUUAUAGAACUCACUG against CCDC148,-0.143

row,Sequence,seed-corrected z-score
1,UCCGUUUUCCACGUAGUGC against FRMD1,-0.836
2,ACCGUUAAACUUGUAAUCG against ZFYVE9,0.0151
3,AUGGGAAUAGGAAAGUAUG against OR2M4,-2.09
4,UGAGUGAAGUGCGAUAUCC against ELL,0.176
5,UUUCUUAGAAAUGAGGUGA against OVOL1,-0.287
6,UAUCUUCGUACUCAUUUGG against TNFAIP6,-2.49
7,AACACUUACGCAGUUCUUG against MTCP1,0.193
8,UCUUCGUCCACAUUGGUUC against EPG5,-11.6
9,UUACACUCAAGAAGAUUUC against GPR141,-0.389
10,UCUGUGGUGAUGAACACUC against OR5J2,-1.13
11,AUACCUUUCAGGAUGAGGG against TMEM178A,-0.305
12,UUUGAGGAAAGGAACUGCC against FAM228A,0.28
13,UGUUCUAUAGGUAACACUC against ZNF559,-0.628
14,UUAGAGUCCAGAUUCAGGA against ST3GAL3,0.675
15,UAGUUGUCCAACAUUGGUU against ZNF99,-3.24
16,UAUGUGACGAGGGUCAUGC against THBS1,-2.07
17,AUUUGGACCAGUAUGCUUC against HNRNPH1,-2.98
18,UCUCGAGUUAUGUGGUUGG against RAD51D,0.265
19,AACCGUGUAACCAUAGCUC against GABRQ,0.126
